# Data reported in PubChem BioAssay (Tox21).
# Records with an inconclusive call do not appear. Unmarked numbers belong to inactive results. The source made the active and inactive calls. The call rests on the fitted dose curve; in most records, active means well fitted cell-killing curve with a large enough effect in the repeat runs; inconclusive means weak or mixed curves, or effect the other way; inactive means flat fitted curve, though single readings scatter.
# Assay: cAMP Responsive Elements (CRE) small molecule antagonists, cell-based qHTS assay: qHTS cell viability counter screen (AID 2060913); further: nearly all actives have a fitted effect of over 40% in size
# Details: CRE-bla HEK293T viability, CellTiter-Glo luminescence, 5 h; series mostly up to 92.4 µM; viability change, negative = cytotoxic: at the top concentration
# Source text: U.S. Tox21 Program National Center for Advancing Translational Sciences [NCATS] Division of Preclinical Innovation [DPI] U.S. Environmental Protection Agency [EPA] National Institutes of Environmental Health Sciences [NIEHS] National Toxicology Program [NTP] U.S. Food and Drug Administration [FDA] Tox21 Assay Overview: CREB (cyclic-AMP Responsive Element Binding Protein) is a cellular transcription factor. It binds to certain DNA sequences called cAMP Responsive Elements (CRE) and regulates the transcription of the genes. […] This cell line can be used to find agonists/antagonists of the cyclic AMP signaling pathway. The activation of the report gene under culture conditions can be detected by fluorescence intensity. This cell line has been used to screen the Tox21 10K compound library to identify agonists that induce oxidative stress. The cytotoxicity of the Tox21 compound library against the CRE-bla cell line was tested in parallel by measuring the cell viability using CellTiter-Glo assay (Promega, Madison, WI) in the same wells.
# Tox21 Assay Protocol Summary: CRE-bla Hek 293T cells were suspended in assay medium (DMEM containing 10% dialyzed FBS, 0.1 mM NEAA, 1 mM sodium pyruvate and 25 mM HEPES) and dispensed at 2,000 cells/4 uL /well into 1536-well black wall/clear bottom plates using a Multidrop Combi (ThermoFisher Scientific, Waltham, MA) dispenser. After the assay plates were incubated at 37 C/5% CO2 for 18 hrs, 23 nL of compounds dissolved in DMSO, positive controls or DMSO only was transferred to the assay plate by a pintool workstation (Kalypsys, San Diego, CA), followed by addition of 1 uL of 1.25uM NKH477 (0.25 uM as final concentration) in assay medium using a Flying Reagent Dispenser (Aurora Discovery, San Diego, CA). The plates were incubated at 37 C and 5% CO2 for 3 hrs. Then 1 uL of LiveBLAzer B/G FRET substrate (Invitrogen, Carlsbad, CA) was added to each well using Bioraptr Flying Reagent Dispenser (FRD, Aurora Discovery, San Diego, CA). The plates were incubated at room temperature for 2 h, then fluorescence intensities were measured using an Envision plate reader (PerkinElmer, Shelton, CT) at Excitation 405nm, Emission 460nm and 530nm. The % activity was determined from the ratio of 460nm/530nm. For cell viability readout that measures cytotoxicity, 4 uL /well of CellTiter-Glo reagent was added into the assay plates using Bioraptr FRD. After 30 min incubation at room temperature, the luminescence intensity in the assay plates was measured using a ViewLux (PerkinElmer, Shelton, CT) plate reader.
# On the % scale 0 is the no-effect control and ±100 the full control effect.
Structure (SMILES),Potency,"viability change, negative = cytotoxic"
Cn1c(-c2ccccc2)cc(-c2ccccc2)[n+]1C,inactive,–
S=C=NCCc1ccccc1,–,-8.6%
CCCCP(CCCC)CCCC,–,-6.44%
CCC1(CC)C(=O)N=C(O)NC1=O,–,-5.31%
Oc1ccc2ccc3cccc4ccc1c2c34,–,0.136%
C[C@]12CC[C@H](O)CC1=CC[C@@H]1[C@@H]2CC[C@]2(C)C(=O)CC[C@@H]12,inactive,–
COc1ccc(OC)c(CC(C)N)c1 (stereo not given),–,-0.525%
O=Cc1ccco1,inactive,–
CC(C)=CCN1CC[C@@]2(C)c3cc(O)ccc3C[C@@H]1[C@@H]2C,–,-7.83%
Nc1ccc(Cc2ccc(N)c(Cl)c2)cc1Cl,–,12.2%
CCC[CH2][Sn]([CH2]CCC)([O]C(C)=O)[O]C(C)=O,–,3.69%
CC(C)CCCCCCCOP(=O)(Oc1ccccc1)Oc1ccccc1,–,2.47%
Clc1cc(Cl)c(Cl)c(Cl)c1,–,7.45%
C#C[C@]1(O)CC[C@H]2[C@@H]3CCC4=CC(=O)CCC4=C3C=C[C@@]21CC,–,-6.44% [at 42.5 µM]
CN1C(=O)CCS(=O)(=O)C1c1ccc(Cl)cc1 (stereo not given),inactive,–
COc1cccc(C=O)c1,–,0.992%
Clc1ccc(-c2ccc(Cl)c(Cl)c2Cl)c(Cl)c1Cl,–,-9.4%
COC(=O)c1c(C(F)F)nc(C(F)(F)F)c(C2=NCCS2)c1CC(C)C,–,1.8%
CCCCC(CC)COC(=O)c1c(Br)c(Br)c(Br)c(Br)c1C(=O)OCC(CC)CCCC (stereo not given),–,5.06% [at 42.5 µM]
CN(C)[C@@H]1C(=O)C(C(N)=O)=C(O)[C@@]2(O)C(=O)C3=C(O)c4c(O)ccc(Cl)c4[C@@](C)(O)[C@H]3C[C@@H]12,–,5.46%

Structure (SMILES),Potency,"viability change, negative = cytotoxic"
COc1cc(N)c(Cl)cc1C(=O)NC1CN2CCC1CC2 (stereo not given),–,5.29% [at 42.5 µM]
O=C(N[C@H]1N=C(c2ccccc2F)c2cccc3c2N(CC3)C1=O)c1cc2ccccc2[nH]1,–,-0.215% [at 42.5 µM]
NCCOS(=O)(=O)O,–,4.09%
CSSC,–,-5.13%
Nc1ccc([N+](=O)[O-])cc1,–,5.55%
[Cl-].[Cl-].[Cl-].[Yb+3],–,-2.94%
COCc1cnc(C2=NC(C)(C(C)C)C(=O)N2)c(C(=O)O)c1 (stereo not given),–,9.19%
CCN(CC)Cc1nccn1-c1ccc([N+](=O)[O-])cc1C(=O)c1ccccc1Cl,–,-2.21% [at 42.5 µM]
C=CC(=O)OC(C)(C)C,–,-3%
CCCCCCCCSC(=O)Oc1cc(Cl)nnc1-c1ccccc1,–,2.5%
CSc1ccc(C(=O)C(C)(C)N2CCOCC2)cc1,–,-11.8%
O=C(O)COc1ccc(Cl)cc1Cl,inactive,–
CCCN(CC1CC1)c1c([N+](=O)[O-])cc(C(F)(F)F)cc1[N+](=O)[O-],–,-1.14%
CN1CCc2cc3c(cc2C1O)OCO3 (stereo not given),–,-0.59%
CC(C(O)c1ccccc1)N(C)C/C=C/c1ccccc1 (stereo not given),–,-1.61% [at 42.5 µM]
CCOCN(C(=O)CCl)c1c(C)cccc1CC,inactive,–
CCCOC(=O)c1ccccc1C(=O)OCCC,inactive,–
CCN,–,2.59%
c1ccc2c(c1)oc1ccccc12,inactive,–
Cc1ccc2ccccc2c1,–,-4.41%
